Assay outcomes deposited in PubChem BioAssay by National Center for Advancing Translational Sciences (NCATS).
IMPase cell inh – qHTS Assay for Identifying the Cell-Membrane Permeable IMPase Inhibitors | inhibition (IP1 accumulation), % at 46.1 µM | CHO-M1 cells, IP1 accumulation, HTRF TR-FRET ratio | Inositol monophosphatase 1 (Rattus norvegicus), P97697 | 120,000 tested, under 10 active | AID 901, 2007; active = well fitted curve in the direction sought with a large enough effect in the signal ratio, not every such curve was filed as active; inconclusive = small, poorly fitted or top-dose-only effect, or a change in a side signal; inactive = no such curve, though single readings can be large or run the other way; the % refers to the signal ratio;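 also: cells stimulated with carbachol in lithium chloride buffer; plate controls were DMSO basal wells for no effect and reference inhibitor wells for full effect; higher means more IMPase inhibition seen as more IP1 and lower FRET ratio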
Target sequence (P97697 whole entry, looked up): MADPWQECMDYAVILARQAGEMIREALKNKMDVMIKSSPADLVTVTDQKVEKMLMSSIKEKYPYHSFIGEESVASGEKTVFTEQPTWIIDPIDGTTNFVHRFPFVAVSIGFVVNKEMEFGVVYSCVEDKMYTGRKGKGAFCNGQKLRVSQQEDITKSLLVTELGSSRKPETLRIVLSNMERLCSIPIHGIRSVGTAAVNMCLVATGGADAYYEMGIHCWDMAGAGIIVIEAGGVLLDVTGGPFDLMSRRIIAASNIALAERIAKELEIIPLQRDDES
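Carbachol-driven Gq signalling in CHO-M1 cells (2000/well) generates IP1. Compounds that block IMPase raise IP1 and so reduce the FRET signal from Eu-anti-IP1 and d2-IP1 after a 10 min room-temperature lysis.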
IMPase Li inh – qHTS Assay for Identifying the Cell-Membrane Permeable IMPase Inhibitors: Potentiation with Lithium. 210,000 compounds, 0.35% hits. AID 1457, 2008. CHO-M1 cells, IP1 TR-FRET (IP-One), carbachol + lithium. Potency, µM (titrated, usually from 59.4 µM), for inactives: at the top dose activity, negative = IMPase inhibition, actives largely listed as inhibitors;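 also: IP1 builds up when IMPase is blocked and the TR-FRET signal falls; potency is read from the fitted curve at half-maximal effect; plate controls were basal vehicle for no effect and high inhibitor control for full effect; nearly all actives have a fitted effect of over 50% in size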
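Readout is a homogeneous TR-FRET IP1 immunoassay (Ex 320, Em 665 and 620), where raised cytosolic IP1 lowers signal. Cells were CHO-M1 treated 30 min at 37C with test compounds plus a little lithium; AC50 values came from Hill-equation fitting.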
12-hLO inh – qHTS Assay for Inhibitors of 12-hLO (12-human lipoxygenase); AID 1452, 2008; Polyunsaturated fatty acid lipoxygenase ALOX12 (Homo sapiens), P18054; purified 12-hLO, xylenol orange hydroperoxide absorbance; 150,000 compounds, 0.12% hits; Potency, µM (top dose mostly 57.1 µM), for inactives: at the highest dose activity change, negative = inhibition, most hits filed as inhibitors; also: potency is read from the fitted curve at half-maximal effect; nearly all actives have a fitted effect of over 55% in size
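150 nM 12hLO, 25 mM Hepes pH 7.0 + 0.01% Triton X-100; cpd preinc 15 min RT; 40 uM arachidonic acid, 30 min RT; Fe-XO 30 min; A573/A405 ratio as read-out.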
ALDH1A1 block – qHTS Assay for Inhibitors of Aldehyde Dehydrogenase 1 (ALDH1A1). 220,000 compounds, 7.3% hits. Purified ALDH1A1, NADH fluorescence, propionaldehyde substrate. Aldehyde dehydrogenase 1A1 (Homo sapiens), P00352. Potency, µM (highest dose often 75.3 µM), for inactives: at the top dose activity, negative = inhibition, usual class: inhibitors. AID 1030, 2008; active = well fitted inhibition curve with a large enough effect, not every such curve was filed as active; inconclusive = small, poorly fitted or top-dose-only effect, or another doubt; inactive = no such curve, though single readings can be large or run the other way;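 also: potency is read from the fitted curve at half-maximal effect; plate controls were no enzyme wells and a reference inhibitor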
HPGD inh – qHTS Assay for Inhibitors of HPGD (15-Hydroxyprostaglandin Dehydrogenase) | purified HPGD, NADH fluorescence kinetic, PGE2 substrate | Potency, µM, for the others: top-dose activity change, negative = inhibition, usual class: inhibitors | 150,000 compounds, 4.3% hits; active = well fitted inhibition curve with a large enough effect, not every such curve was filed as active; inconclusive = small, poorly fitted or top-dose-only effect, or another doubt; inactive = no such curve, though single readings can be large or run the other way; also: potency is read from the fitted curve at half-maximal effect
Target sequence (P15428 whole entry, looked up): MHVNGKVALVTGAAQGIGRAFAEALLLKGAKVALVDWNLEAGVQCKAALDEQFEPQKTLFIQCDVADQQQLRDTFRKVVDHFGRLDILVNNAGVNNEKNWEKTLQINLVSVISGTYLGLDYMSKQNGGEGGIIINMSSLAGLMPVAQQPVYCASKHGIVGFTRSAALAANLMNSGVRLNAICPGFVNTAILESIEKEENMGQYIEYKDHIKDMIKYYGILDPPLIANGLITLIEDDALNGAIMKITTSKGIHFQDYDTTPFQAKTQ
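20 nM HPGD preincubated 15 min at room temperature with compound in 50 mM Tris-HCl pH 8, 0.01% Tween 20. Started with 1 mM NAD+ and 30 uM prostaglandin E2; NADH fluorescence (360/450 nm) read 5 times over 30-s intervals, last minus first.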
NPSR antag – qHTS Assay for Antagonists of the Neuropeptide S Receptor: cAMP Signal Transduction; Q6W5P4; CHO-NPSR cells, cAMP TR-FRET, antagonist mode; Potency, µM (doses to about 38.3 µM), inactives show at the highest dose activity change, negative = inhibition, usual class: inhibitors; 220,000 compounds, 1% hits; also: potency is read from the fitted curve at half-maximal effect; nearly all actives have a fitted effect of over 50% in size
Starred values were filed as active, the others as inactive; ? = inconclusive; . = not tested or not shown; [ ] = another dose, or the depositor's remark. A selection: hits, their analogues and other compounds. The true share with any hit is near 8.9%. Unless noted, calls follow the shape of the dose curve; as a rule, active = well fitted curve in the direction sought with a large enough effect; inconclusive = small, poorly fitted or top-dose-only effect, or another doubt; inactive = no such curve, though single readings can be large; an effect the other way counts as inactive or inconclusive. Unless noted, % is scaled to controls: 0 for no effect and ±100 for the full control effect.

SMILES	IMPase cell inh	IMPase Li inh	12-hLO inh	ALDH1A1 block	HPGD inh	NPSR antag
O=c1c2ccccc2nc2n1CC/C2=C/N1CCN(c2cccc(C(F)(F)F)c2)CC1	18	.	-22%	4µM*	.	-10%[46.1 µM]
S=C(NNc1ccnc2cc(Cl)ccc12)Nc1ccccc1Cl	.	19%	-16%	?	25µM*	-15%
O=C(CCc1nc(-c2ccccc2)no1)N1CCCC1	-3	-12%[38.3 µM]	0%	-5%	-26%	-3%[46.1 µM]
COCCN(CCOC)c1nc(S(=O)(=O)c2ccc(C)cc2)c(Cl)s1	3	19%[38.3 µM]	-1%	-16%	-8%	-2%[46.1 µM]
COc1ccccc1NC(=O)N1CCCC(c2nc3c(nnn3Cc3ccc(C)cc3)c(=O)[nH]2)C1 (centres undefined)	8	.	-24%	?	.	-16%[46.1 µM]
COc1ccc(CSc2nnc(C)n2N)cc1[N+](=O)[O-]	.	6%	.	13µM*	.	5%
COc1ccc(/C=N/N=C2\SCC(=O)N2c2c(C)n(C)n(-c3ccccc3)c2=O)cc1OC	.	-4%	1%	9%	-15%	5%
COc1ccc(CN(CC2CCC(C(=O)O)CC2)C(=S)Nc2ccccc2C)cc1 (centres undefined)	.	-3%	.	?	.	-25%
Cc1ccc(/C=[N+](\[O-])c2ccc(N(C)C)cc2)c2nsnc12	.	107%	.	1.1µM*	.	?
Cc1cc(C)c(S(=O)(=O)NCC23C=CC(O2)C2C(=O)N(c4ccccc4)C(=O)C23)c(C)c1 (centres undefined)	1	-8%[38.3 µM]	-4%	2.5µM*	35µM*	-13%[46.1 µM]
Cc1ccc(N2CN(Cc3ccco3)CNC2=S)cc1	.	-3%	.	?	.	6%
CCOC(=O)c1c(NC(=O)CCc2ccc(CC)o2)sc(C)c1C	2	15%[38.3 µM]	7%	?	?	?
CNC(=O)CSc1nnc(-c2ccco2)n1-c1ccccc1OC	?	2%[38.3 µM]	-2%	20µM*	-5%	14%[46.1 µM]
CC(C)C(NC(=O)CSc1ccc(Cl)cc1)C(C)C	2	3%[38.3 µM]	4%	-1%	13µM*	-21%[46.1 µM]
Nc1nnc(SCC(=O)c2ccc([N+](=O)[O-])cc2)s1	.	-3%	.	2.8µM*	.	12%
COC(=O)c1ccc(Oc2nc3c(c(=O)n(C)c(=O)n3C)n2C(C)C)cc1	12	.	.	.	.	.
CC(C)C(C)(C#N)NC(=O)CSc1nc2scc(-c3ccco3)c2c(=O)n1-c1ccccc1 (centres undefined)	-9	14%[38.3 µM]	-26%	11µM*	-24%	-11%[46.1 µM]
COc1ccccc1NC(=O)C(=O)N/N=C(\C)CC(=O)Nc1ccc(OCc2ccccc2)cc1	-6	-2%[38.3 µM]	7%	1%	-14%	0%[46.1 µM]
COc1ccc(S(=O)(=O)Oc2cccc(/C=N/N=C3/NC(=O)C(CC(=O)O)S3)c2)cc1 (centres undefined)	.	-8%	.	8.9µM*	.	-18%
Cc1cc(-c2nc3ncccc3o2)ccc1NC(=O)COc1ccc(C(C)(C)C)cc1	3	.	.	.	.	.
N#C/C(=C\c1ccc(O)c(O)c1)C(=O)NCCCCc1ccccc1	2	32%	?	?	8.9µM*	.
CCOC(=O)c1cccc(NC(=O)CSc2nnc(-c3cccnc3)n2CC)c1	11	24%[38.3 µM]	2%	?	-10%	45%[46.1 µM]
O=C(NNC(=S)NC(=O)c1ccccc1[N+](=O)[O-])c1ccccc1	1	0%	-11%	-4%	-2%	18%[46.1 µM]
CC(C)(C)c1ccc(S(=O)(=O)Nc2cccc(C3OCCCO3)c2)cc1	.	5%	-4%	25µM*	-5%	7%
COCCN=c1scc(-c2ccco2)n1/N=C/c1ccc(O)c(O)c1O	.	20%	.	8.9µM*	.	-20%
SMILES	IMPase cell inh	IMPase Li inh	12-hLO inh	ALDH1A1 block	HPGD inh	NPSR antag
COCCn1c(SCC(=O)N2CCCc3ccccc32)nc2c(c1=O)SC(C)C2 (centres undefined)	5	38%[38.3 µM]	8%	20µM*	-19%	-20%[46.1 µM]
COc1ccc(CNC[C@@H](CCCCN(C)Cc2ccc(OC)cc2)N2C[C@H](c3ccccc3)N(CCc3ccc(Cl)c(Cl)c3)C(=O)C2=O)cc1	.	18%	.	?	.	?
CCOC(=O)C1(C)/C(=N/Nc2ccc(S(N)(=O)=O)cc2)C(=O)C(=O)N1c1ccccc1 (centres undefined)	.	1%	.	18µM*	.	-23%
OCCN1CCN(C(=S)c2ccc(Cl)c(Cl)c2)CC1	12	16%[38.3 µM]	-21%	?	14µM*	11%[46.1 µM]
Cc1ccc(Cn2cccc(-c3nc4ccccc4s3)c2=O)cc1	-15	-14%	2%	?	?	-22%[46.1 µM]
O=C(O)c1cccc([N+](=O)[O-])c1C(=O)Nc1nc2ccccc2s1	.	7%	.	-1%	.	7%
O=C1CCCC/C1=C\Nc1ccc(S(=O)(=O)Nc2cnc3ccccc3n2)cc1	.	.	.	.	.	15%[7.67 µM]
CC12CCC(c3c(C(=O)O)nn(-c4ccccc4)c31)C2(C)C (centres undefined)	-6	-4%[38.3 µM]	2%	9%	-6%	-3%[46.1 µM]
Cc1cc(CN2CCN(CCC#N)CC2)c(O)c(C2(C)CCCCC2)c1	2	22%[38.3 µM]	-8%	0%	-15%	10µM*
CN(NC(=O)c1ccc(Cl)cc1)c1cccc(Cl)n1	6	0%[38.3 µM]	-1%	2%	-15%	-4%[46.1 µM]
CCOc1ccccc1NC(=O)CN(C)S(=O)(=O)c1cccc2nsnc12	14	13%	-4%	-6%	-12%	6%[46.1 µM]
O=C1C(=O)N(Cc2cccnc2)C(c2ccccn2)/C1=C(/O)c1ccc(Br)cc1 (centres undefined)	-8	?	-8%	7%	-5%	15%[46.1 µM]
CCN1C(=O)C(CC(=O)Nc2ccc(F)cc2)N(CCc2ccc(OC)cc2)C1=S (centres undefined)	.	22%	.	10µM*	.	-27%
COc1ccccc1-n1c(=S)sc2c(=O)n(Cc3ccco3)c(SC)nc21	-6	33%[38.3 µM]	-10%	20µM*	-28%	?
CC1(C)CCC(NC(=O)[C@@H](N)CCC(=O)O)CC1	.	12%	.	5%	-4%	1%[46.1 µM]
